Among the data in PubChem BioAssay AID1508600 (Functional Genomics Laboratory (NCATS/FGL), 2020) are z-score values, retold here.

Out of some 53,000 sequences screened, about 3,700 (7%) were called active.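 Rule for the calls: active = gene knockdowns whose robust z-score for IL-1 alpha signal is at least 2 or at most -2, so actives lie on both sides; inactive = the rest.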 Shown is part of a subset that was picked to be rich in actives.

This assay in a line: Components of the Cytosolic LPS Sensing Pathway: Gene Identification via Genome-wide siRNA Screen. The note with it: RAW264.7 macrophages, IL-1a HTRF, actives lie on both sides, screened at 100 nM (by protocol), cells primed 5 h with Pam3CSK4 first. An excerpt:
Non-canonical inflammasome activation by cytosolic LPS is a critical component of the host response to Gram-negative bacterial infection, however we lack a comprehensive understanding of the cellular processes that control this pathway. Here we describe a genome-wide siRNA screen to identify genes regulating the mouse macrophage IL-1 alpha response to cytosolic LPS.
RAW264.7 cells were maintained in complete DMEM media, comprising DMEM with 4.5 g/L glucose, 10% FBS (Gemini Bio-Products, West Sacramento, CA), 2 mM Glutamine (Lonza) and 20 mM HEPES (Lonza), hereafter complete DMEM.
The RNAi screen was conducted in 384-well format using the Ambion Silencer Mouse Genome siRNA Library (#4391425), which consists of three unique, nonoverlapping, nonpooled siRNAs for each of 17,000 gene targets. siRNA reagents ([…]) were stamped into 384-well white flat-bottom microplates (Corning, 3570) using a Velocity11 VPrep liquid handling system (Agilent) integrated into a BioCel robotic platform (Agilent) in columns 1-22, leaving columns 23-24 empty for negative (Ambion, Negative control #1) and positive (mouse Casp4) controls, respectively. The median value of each plate's negative control column was used to normalize sample wells, and the positive control was used to assess transfection efficiency and assay performance.
Lipofectamine RNAiMAX Transfection Reagent ([…]; Invitrogen) was added in […] serum-free, antibiotic-free media to plate wells using a Thermo Scientific Matrix WellMate and Microplate Stacker. Plates were incubated for 45 min at room temperature to allow for the sufficient formation of siRNA-lipid complexes. Cells were seeded at a density of 1x10^4 cells per well in 20 microL media containing 20% (vol/vol) FBS without antibiotics. The final concentration of siRNA in each well was 100 nM. Cells were cultured for 48h at 37 degrees C in 5% CO2 before addition of […] of TLR ligand Pam3CSK4 for 5 hours. The medium was then removed, replaced with […] growth media and cell were transfected with […] of LipidA and TransIT-TKO (Mirus) for 24 hour. At the end of the LipidA treatment, […] of supernatant was transferred to a 384 Greiner Bio-one non-binding low volume plate and […] of IL-1a HTRF reagent (Cisbio, 62MIL1APEH) was added and incubated at room temperature overnight. The plates were read on an EnVision plate reader (PerkinElmer). Cell viability was measured by adding 20ul Cell Titer Glo to the original plate and running a luminescence read on the EnVision. The quantified IL-1a signal for each siRNA gene-targeted well was divided by the median of the negative control wells and multiplied by 100 to achieve a negative control normalized value for each well/siRNA. This normalized value was then used to generate a robust z-score by first taking the log of each value and then by subtracting the median and dividing by the […].
Background: Time-resolved FRET reads energy transfer from a long-lived donor to a nearby acceptor.
With GGAGUGGAAGAAGAAGUAUTT against Agap3, the z-score is 0.177 (inactive).

Take GGGAAUCAACGCAAAGUUGTT against Pcdhga5: the z-score was -0.00294 (inactive).

Turning to GGAAGCUUCAGGAGUAUAUTT against Sdc2, the z-score is -0.326 (inactive).

In the case of GGCAGCAUUGAGUGUGUGATT against Asb13, the z-score was 2.53 (active).

Turning to GGUCUGAUUCACCAUAAUUTT against Sspn, the z-score was 0.313 (inactive).

Consider GCUAAAUUUCCCAUAGGAATT against Pmch, for which the z-score is 0.822 (inactive).

Consider GGUUAUAUGCAGAGGAACUTT against Arid1a, for which the z-score was -0.436 (inactive).

As for GGAGAAAGGUGGUUUGGUATT against Sap30bp, the z-score is -2.85 (active).

CCAUAUGGUAACCAAACCGTT against Ldb1: the z-score is -0.896 (inactive).

On to GGGCUGAUCUUUUUAACUGTT against Tpm3, for which the z-score is -0.581 (inactive).

As for GGUUGCUAGUGCUAAGGACTT against Pdlim2, the z-score is 0.245 (inactive).

On to CGAGAAAAACGAUUUACUGTT against Orai2, for which the z-score was -0.527 (inactive).

As to GGUGAUCCAGCUUUCUUGGTT against Tiaf2, the z-score was -0.351 (inactive).

Consider GGAGAAUAUUCUCUGUGGATT against Rab11fip5, for which the z-score is -2.71 (active).

For the sequence GGGAGACAAUCGUUUUAGCTT against Tgfbi, the z-score was 0.698 (inactive).

As to GGUCAUUCACAAGUCCUUUTT against Serpinb6b, the z-score was 0.863 (inactive).

On to GGGACUUGUCCAUCCUUUUTT against Qrfprl, for which the z-score was -1.71 (inactive).

GGGAUUUUUGAAACUGAAGTT against Glod4: the z-score was -2.78 (active).

Take GGUUGGUCACCUAAUCCAGTT against Aldh2: the z-score is 0.523 (inactive).

Consider GGAUGCCUUGAAGAAAUUATT against Olfr1044, for which the z-score is 1.34 (inactive).

As for GGGCAAGUAUGGCUAUGUGTT against Pram1, the z-score is -0.178 (inactive).

For GAUUCUUACUUUGGUCUACTT against Olfr9, the z-score is 0.62 (inactive).

Turning to GUCCCUGAACCUGUGGUAUTT against Emp3, the z-score was 1.26 (inactive).

In the case of GGGCCUGUAAUGGUGUACATT against B230317F23Rik, the z-score is 2.56 (active).

Turning to GGGUAUGAUGUGAUUGCUCTT against Eif4a2, the z-score is 0.0435 (inactive).

Consider GGAGUUUACGGCUAUUGACTT against Adap2, for which the z-score is -0.884 (inactive).

GGACCUACUACGUAAACCATT against Nedd4: the z-score is 0.434 (inactive).

Regarding GGAAUUUGCUGCCCUCCUATT against Smad3, the z-score is -0.206 (inactive).

Consider GGUUGAAGCAGAAGAUAAUTT against Asnsd1, for which the z-score was -2.2 (active).

GGCCUAUCUUGUUUAUUUGTT against Tgtp1: the z-score was -0.316 (inactive).

For the sequence GCUCAUUCUCAAAGGCUUATT against Rdh12, the z-score is 0.659 (inactive).

As for GGAUUUGAGCGAUAUGAGCTT against Tex12, the z-score is -3.29 (active).

For the sequence GGGAGAUAUGCAAUGAAUATT against Creb5, the z-score is -1.34 (inactive).

GGACUGUUGCAUGACUCUCTT against Evc: the z-score is 1.08 (inactive).

Take GCUCAACAGCAGUGACGAUTT against Nras: the z-score is -0.701 (inactive).

CCCAGCUCAGGUUUCUAUGTT against Dact2: the z-score is 0.0333 (inactive).

As for GGAGCAGUCUCCUUUUUGUTT against Pcnp, the z-score was 2.14 (active).

As to CCGUUUCAUUUCAGGGAGGTT against Phf1, the z-score is 0.307 (inactive).

Consider GCCUGUGGUGAUUCUCUUGTT against Tmem53, for which the z-score was -0.093 (inactive).

As to GGACAUCUCCUUGAUCUUGTT against Slc1a5, the z-score is -0.95 (inactive).

On to GGAAUUAUAAAAGACCACGTT against Kctd12b, for which the z-score was 2.39 (active).

In the case of CGUAACUGAGUCAAUUAGUTT against Intu, the z-score was 0.128 (inactive).

CCUUUUCCAUGCCUACUCCTT against Bag3: the z-score is 0.339 (inactive).

As for GGUUACCAUGUGAAGCAGGTT against Tnfrsf14, the z-score was -0.461 (inactive).

Regarding GGCAGAAAGAAAUUGAGAATT against Trim42, the z-score was -0.655 (inactive).

Take GGUGACUUCCACUCUAACUTT against Sohlh2: the z-score was -2.57 (active).

As to GGCUCUGGCAGAAAUGGAUTT against Pex26, the z-score is -0.0204 (inactive).

With GCUGCCACUGGACACAUAATT against 4930591A17Rik, the z-score is -0.0198 (inactive).

For GGAAGAACCCUGCUACAUCTT against Mrpl37, the z-score was 0.764 (inactive).

As to GGAACACUGUGAGAACAAGTT against Peak1, the z-score is 0.124 (inactive).

For GGAGAAGGAUUAUACCAGUTT against Rfesd, the z-score is 2.2 (active).

Consider GGACAUCGAAGUCCAACACTT against Plekhm1, for which the z-score is -0.501 (inactive).

In the case of GGAAUUUUGGUAGGUUUUATT against Tlcd4, the z-score was 1.36 (inactive).

For the sequence GGCUAGAAUGCACAUUUUATT against Tmem65, the z-score is -1.26 (inactive).

With CCUAAUCUUCGUGCUUUACTT against Minpp1, the z-score is 1.4 (inactive).

For the sequence GGAUCUCCUGCUUGAACUGTT against Adam33, the z-score is 2.79 (active).

Turning to GGAAAAUGGAGCUGUGCUCTT against Prelid3a, the z-score is 0.298 (inactive).

Consider GCAAUGUGUGGUAAGUAAATT against Zfp738, for which the z-score is -0.757 (inactive).

On to GGCGAAGGUGUAGAAUCUCTT against Samd12, for which the z-score was 2.48 (active).

For GGAGAAAAGAGUUUGCCCGTT against Wfdc12, the z-score was -0.329 (inactive).

With GCCUCAUCCCUAUAGUCCUTT against Spaca9, the z-score is -0.257 (inactive).

For GCAGUUAUAUGCUCAAGAUTT against Pik3r3, the z-score was 0.0211 (inactive).

With GCUGGUACAGCGUAUACCATT against Cep170b, the z-score was -1.03 (inactive).

In the case of CCGGUCAAAAUUGAAAAGGTT against Bves, the z-score is 0.666 (inactive).

For the sequence GCCGUCUUGUGUGUAUCAATT against Olfr1342, the z-score was -0.186 (inactive).

On to GGCUCCUCUCCAAGAAUAUTT against Prr14l, for which the z-score is 2.03 (active).

Take GGACAAGAAGAAAGAAAAGTT against Tmbim6: the z-score was -1.07 (inactive).

For CGGCGUGUUUAUUUGCUAUTT against Rab27a, the z-score is -1.38 (inactive).

For the sequence CGAUUGAUGAAUCUGGUUCTT against Racgap1, the z-score is -0.31 (inactive).

For the sequence GGGACUUUAAAAAAGACUCTT against Olfr1366, the z-score is 2.1 (active).

In the case of GGUAAAUGUGAAUGUAAGGTT against Ntn4, the z-score is 0.73 (inactive).

In the case of GGUUCUGGAGAACAGAGUCTT against 4930483J18Rik, the z-score is -0.44 (inactive).

Regarding GGCAAUUCAUUGCAUGUUATT against Cdc42ep3, the z-score is -0.177 (inactive).

With GGUCAUUAUUGUCAUCUACTT against Tmem9, the z-score was -0.323 (inactive).

Regarding CCUUCCACAAAUACUCAGGTT against S100a4, the z-score was 0.562 (inactive).

Regarding CCCAUCCAAUGCUUAUGUGTT against Scg5, the z-score is -0.421 (inactive).

On to GGGUAUUUUCACUGAAAGUTT against Ltbp3, for which the z-score is 0.431 (inactive).

As for GGAGUGACAAAAGAAAUAATT against Nudt12, the z-score is 0.489 (inactive).

With GCUCUCAGAUGACAUCACUTT against Supt5, the z-score is -2.43 (active).

Turning to GGGCAACUUUGAUUAAUCATT against Hsd3b7, the z-score is 1.02 (inactive).

In the case of GGCACAGACGGAUCAACAGTT against Clcn3, the z-score is -0.725 (inactive).

Regarding GGAUCAACCACAUCAGCUCTT against Hrh2, the z-score was -0.838 (inactive).

Regarding GGAAACACGUCUCCUCCAUTT against Krt87, the z-score is 1.26 (inactive).

Turning to “CCGUCACUUUUAACCAUGUTT against Speg”, the z-score was 4.19 (active).

As to GGAGAAUGCUAAGGUUACUTT against Pcdhga9, the z-score was 0.269 (inactive).

Turning to GGCUUUUGAGAAUUCAUUCTT against Kcna5, the z-score was 2.75 (active).

CCGGGAAAUUCUGUUAGCCTT against Pla2g1b: the z-score was -1.95 (inactive).

On to GGUGGAAUGAUAGUGUUCATT against Neurl1b, for which the z-score is 1.67 (inactive).

With CCAGUAGCACGUGUUAUUUTT against Rbmy, the z-score was 0.0944 (inactive).

For GGUAUUUUUCAUGGCUCUCTT against Olfr305, the z-score was -0.0328 (inactive).

As to GCUGAACAAUUUUCAACAATT against Sclt1, the z-score was -0.958 (inactive).

For the sequence GGAAAUAGUACAGAAACCATT against Mcph1, the z-score is -2.44 (active).

GCUUUCGCCAAUAAAAAAGTT against Slc13a2: the z-score was 0.265 (inactive).

For the sequence GGCACAAUUGAGGAGCGUATT against Ino80, the z-score was -1.27 (inactive).

GGAAUGUGGUUUCCUGUUATT against Fscn3: the z-score was 0.502 (inactive).

For the sequence GGAGACUCUCACCUAUCAUTT against Doc2g, the z-score is -0.458 (inactive).

For the sequence GGCUGCAUCUAUAACAUAATT against Olfr611, the z-score was -0.767 (inactive).

For GGAACAUUUCUGGAUUGUUTT against Muc1, the z-score is -0.503 (inactive).

Take GGCCAAUCCACGAAAGCAUTT against Strip1: the z-score was -0.958 (inactive).

As for GCGGAAGUCGAAUCUGUCUTT against Aga, the z-score is -1.45 (inactive).

For the sequence GGAGUGUUUUGCAGUUUUATT against Dcstamp, the z-score was 4.39 (active).

As for GCUGGAGUUUCAGUCAAGGTT against Ctso, the z-score is -0.355 (inactive).

Take GGACCCUUUCUUUGAUAUGTT against Rpe: the z-score is 1.01 (inactive).

As to GGUAUUGGUCCAAUUUUUCTT against Gng7, the z-score was 0.187 (inactive).

Consider GCCAUGCAAAUCGAUGGGUTT against Rora, for which the z-score is -2.69 (active).

Regarding GGAAAGCUUGAAUGUUGAGTT against Mup3, the z-score was 1.44 (inactive).

Take GCUUCGCUCGCAUUCUUAUTT against Rsrc1: the z-score is -0.299 (inactive).

For the sequence GGUACAGAAUAUGUCACAGTT against Olfm3, the z-score was 0.627 (inactive).
